35 compounds from PubChem BioAssay (NCATS) can be followed below.

Records with an inconclusive call do not appear. Activity calls are given as the source filed them. Calls follow the shape of the dose curve; as a rule, active = well fitted cell-killing curve with a large enough effect; inconclusive = small, poorly fitted or top-dose-only effect; inactive = no such curve, though single readings can be large or run the other way.
Potency is read from the fitted curve at half-maximal effect.

A short description of this assay: qHTS of pediatric cancer cell lines to identify multiple opportunities for drug repurposing: Primary screen for Rh41 cells (AID 1347108). Also: nearly all actives have a fitted effect of over 70% in size.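 As to activity change, negative = cytotoxic: luminescence drop marks cytotoxic hits.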 Particulars: Rh41 rhabdomyosarcoma viability, CellTiter-Glo luminescence, 48 h; series mostly up to 46 µM; activity change, negative = cytotoxic: at the top concentration. The procedure, abridged:
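Quantitative HTS format: each compound titrated (MIPE 11 points from 0.78 nM, NPC 8 points from 0.59 nM) onto cells plated 5 hours earlier. After 48 h at 37 degrees C, CellTiter-Glo luminescence was recorded.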
As for `CC(C)c1ccc(Cn2ccc3c4c(N)nc(NC5CC5)nc4ccc32)cc1`, the Potency is 3.72 µM (active). `c1nc2nc(Nc3ccc(N4CCOCC4)cc3)nc(NC3CCCCC3)c2[nH]1`: the Potency is 5.9 µM (active). Take `COc1cc2c(Oc3ccc4[nH]c(C)cc4c3F)ncnc2cc1OCCCN1CCCC1`: the Potency is 18.7 µM (active). On to `Nc1ccn([C@@H]2CS[C@H](CO)O2)c(=O)n1`, for which the “activity change, negative = cytotoxic” value is 30.6% [at 92.7 µM] (inactive). For the compound `Cc1ccc(S(=O)(=O)Nc2cc(Cl)ccc2C(=O)Nc2nc(-c3ccccc3)cs2)cc1`, the Potency is 18.7 µM (active). On to `CC(C)Nc1cc(C(F)(F)F)cc2nc(NC(=O)c3cccnc3)nn12`, for which the “activity change, negative = cytotoxic” value is -8.72% (inactive). `OCc1ccc(-c2ccc(-c3ccc(CO)s3)o2)s1`: the Potency is 7.43 µM (active). The same measure, in the same setting: in the case of `C=CC(=O)Nc1cc2c(Nc3ccc(F)c(Cl)c3)ncnc2cc1OCCCN1CCOCC1` it was 18.7 µM (active).

For the compound `Cc1ccc(NC(=O)C2(c3ccc4c(c3)OC(F)(F)O4)CC2)nc1-c1cccc(C(=O)O)c1`, the Potency was 0.296 µM (active).

For the compound `COc1ccc(CC2c3cc(OC)c(OC)cc3CC[N+]2(C)CCC(=O)OCCCCCOC(=O)CC[N+]2(C)CCc3cc(OC)c(OC)cc3C2Cc2ccc(OC)c(OC)c2)cc1OC` (stereo not given), the activity change, negative = cytotoxic was 23.2% [at 9.22 µM] (inactive). `Cc1cc(Nc2cc(N3CCN(C)CC3)nc(C=Cc3ccccc3)n2)n[nH]1`: the Potency is 10.8 µM (active). As for `COc1cc(C)c(Sc2cnc(NC(=O)c3ccc(CNC(C)C(C)C)cc3)s2)cc1C(=O)N1CCN(C(C)=O)CC1` (stereo not given), the Potency is 2.64 µM (active). On to `O=c1c2ccccc2nc2n1CCc1c-2[nH]c2ccccc12`, for which the “activity change, negative = cytotoxic” value was 8.44% (inactive). With `Nc1ccc(S(=O)(=O)Nc2ncccn2)cc1`, the “activity change, negative = cytotoxic” value is 33.8% (inactive). Take `CC(=O)OCCN1C(=O)c2c(C)nc3ccc(S(=O)(=O)N4CCOCC4)cc3c2C1=O`: the “activity change, negative = cytotoxic” value was 24.1% (inactive). As to `O=C(CCCCCCNC(=O)c1cnc(N(c2ccccc2)c2ccccc2)nc1)NO`, the Potency is 9.35 µM (active). Take `O=C1CCC[C@@H]2[C@H]3CCC[N+]4([O-])CCC[C@@H](CN12)[C@@H]34` (stereo not given in full): the “activity change, negative = cytotoxic” value was 15% (inactive). Still for that read-out and setting: in the case of `COc1ccc(CC2SC(=O)NC2=O)cc1C(=O)NCc1ccc(C(F)(F)F)cc1` (stereo not given) it was -5.83% (inactive).

With `Nc1nccc(Oc2ccc(NC(=O)c3c[nH]cc(-c4ccc(F)cc4)c3=O)cc2F)c1Cl`, the Potency was 18.7 µM (active). For `CC1COC2(CCN(c3nc(=O)c4cc(C(F)(F)F)cc([N+](=O)[O-])c4s3)CC2)O1` (stereo not given), the “activity change, negative = cytotoxic” value is 27.5% (inactive). As for `Cc1coc2c1C(=O)C(=O)c1c-2ccc2c1CCCC2(C)C`, the “activity change, negative = cytotoxic” value was -24.3% (inactive).

`COc1c(N2C[C@@H]3CCCN[C@H]3C2)c(F)cc2c(=O)c(C(=O)O)cn(C3CC3)c12`: the “activity change, negative = cytotoxic” value is 19.9% (inactive). As to `O=C(O)CCCc1c[nH]c2ccccc12`, the “activity change, negative = cytotoxic” value is 16.2% (inactive).

Regarding `O=C(O)[C@H](Cc1c[nH]c2ccccc12)N1C(=O)c2ccccc2C1=O`, the “activity change, negative = cytotoxic” value was 17.9% [at 92.7 µM] (inactive). Turning to `COc1ccc2c(c1)CC[C@@H](CN(C)CC(=O)O)[C@H]2c1ccccc1`, the Potency is 5.9 µM (active). Consider `O=c1[nH]c(=O)n(C2CCCO2)cc1F` (stereo not given), for which the “activity change, negative = cytotoxic” value is 22.8% [at 92.7 µM] (inactive).

For the compound `Nc1nc(-c2nn(Cc3ccccc3F)c3ncccc23)nc(N)c1N1CCOCC1`, the “activity change, negative = cytotoxic” value was 5.95% (inactive). In the case of `O=C(O)Cn1nnc(-c2cc(N3CCC(Oc4cc(F)ccc4Br)CC3)no2)n1`, the “activity change, negative = cytotoxic” value is 33.1% (inactive). Turning to `COc1cc2c(cc1-c1c(C)noc1C)ncc1[nH]c(=O)n([C@H](C)c3ccccn3)c12`, the Potency was 9.35 µM (active). Regarding `Cc1cn2cc(C(=O)N(C)CCO)cc(N[C@@H]3CCOc4cccc(C)c43)c2n1`, the “activity change, negative = cytotoxic” value was 24.1% (inactive). Same read-out and setting: next, `CN1c2cc(O)c(N=NC(N)=O)cc2CC1S(=O)(=O)O` (stereo not given): -0.702% (inactive); `O=C(O)CO.[NH2-].[NH2-].[Pt+2]`: 24.9% (inactive); `CN(C)c1nc(Cc2ccc(NC(=O)c3ccc4ccccc4c3)cc2)nc(Cl)c1CC(=O)O`: 14.4% (inactive). On the same count and under the same terms, in the case of `Cn1c(CNc2ccc(C(=N)N)cc2)nc2cc(C(=O)N(CCC(=O)O)c3ccccn3)ccc21` it was 28.8% [at 16.1 µM] (inactive). For the compound `CCN(CC)CCNC(=O)c1ccc2nc(-c3ccccc3)c(-c3ccc(CN4CCC(n5c(=O)[nH]c6ccccc65)CC4)cc3)nc2c1`, the Potency was 10.5 µM (active).
